Laboratory results as given in PubChem BioAssay AID1211 (NMMLSC, 2008).
Calls of active or inactive are those of the source. The rule behind the calls is not given here.

These compounds were tested against Estrogen receptor (Homo sapiens) (UniProt P03372) (assay: ERalpha ligand binders by competition, primary screen, cell-based, Cos7 ERalpha-GFP, flow cytometry (AID 1211;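 note: 0% = DMSO vehicle wells and 100% = no E2-Alexa633 signal left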)). Conditions: fluorescent ligand competition, at 10 µM, hits give high values.
Estrogen receptor (Homo sapiens), sequence (P03372 whole entry, looked up): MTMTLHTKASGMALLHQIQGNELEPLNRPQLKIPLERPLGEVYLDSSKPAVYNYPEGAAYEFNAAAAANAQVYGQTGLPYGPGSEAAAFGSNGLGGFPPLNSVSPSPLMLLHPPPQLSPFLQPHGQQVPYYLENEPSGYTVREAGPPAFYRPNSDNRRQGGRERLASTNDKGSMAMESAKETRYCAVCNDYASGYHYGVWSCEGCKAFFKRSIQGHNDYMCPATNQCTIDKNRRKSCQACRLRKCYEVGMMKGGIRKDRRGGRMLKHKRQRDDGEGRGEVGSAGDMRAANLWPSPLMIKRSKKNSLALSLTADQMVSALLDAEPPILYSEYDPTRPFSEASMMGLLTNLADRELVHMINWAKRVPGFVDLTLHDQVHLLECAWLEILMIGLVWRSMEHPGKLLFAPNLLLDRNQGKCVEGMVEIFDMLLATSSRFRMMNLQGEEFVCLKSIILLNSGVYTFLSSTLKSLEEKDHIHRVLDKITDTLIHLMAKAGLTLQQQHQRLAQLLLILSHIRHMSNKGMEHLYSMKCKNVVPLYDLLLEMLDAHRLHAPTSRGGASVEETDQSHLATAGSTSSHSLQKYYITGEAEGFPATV

Structure (SMILES) | inhibition of ligand binding
C/C(N)=C(/C#N)C(=O)CSc1nnc(Cc2ccccc2F)n1N | 0% (inactive)
COc1cc(-c2nc3ccc4ccccc4c3c3c2CCC3)cc(OC)c1O | 0% (inactive)
Cc1c(N=Cc2ccc(O)c(Br)c2)cccc1[N+](=O)[O-] | 0% (inactive)
C[C@]12CC[C@@H]3c4ccc(O)cc4C(=O)C[C@H]3[C@@H]1CC[C@@H]2O | 78% (active)
NC(=O)c1c(NC(=O)c2cc3ccccc3o2)sc2c1CCC2 | 43% (inactive)
Cc1noc(C)c1COC(=O)c1cc2c3ccccc3n(C)c2s1 | 41% (inactive)
CCCCn1c(NC(=O)CC)c(C#N)c2nc3ccccc3nc21 | 35% (inactive)
COc1cc2c(cc1O)C(Cc1ccc(O)cc1)NCC2 (configuration not stated) | 34% (inactive)
CCc1ccc2[nH]c(=O)c(C3C(C#N)=C(N)Oc4c3ccc3cccnc43)cc2c1 (configuration not stated) | 30% (inactive)
Oc1ccc(/C=N/n2c(-c3ccco3)csc2=Nc2cccnc2)c(O)c1 | 49% (inactive)
NC(=O)c1ccsc1NC(=O)COC(=O)Cc1ccsc1 | 37% (inactive)
COc1ccc(N2C(=O)c3ccccc3NC2c2ccc(OC)c(COc3ccccn3)c2)cc1 (configuration not stated) | 0% (inactive)
COC(=O)c1ccc(CC(=O)c2ccc(O)cc2O)o1 | 32% (inactive)
COc1ccc(N2C(=O)c3ccccc3NC2c2ccc(OC)c(CSc3ccccn3)c2)cc1 (configuration not stated) | 40% (inactive)
Cc1nn2cc(-c3ccc(N)cc3)nc2s1 | 28% (inactive)
COC(=O)c1c(NC(=O)Cc2cccs2)sc2c1CCCC2 | 57% (active)
Nc1ccc(-n2cnc3cc([N+](=O)[O-])ccc32)cc1 | 41% (active)
